Data from PubChem BioAssay (EPA / NIEHS).
Values joined by “and” are separate entries in the source; they are usually repeats but may differ in a detail not shown here. Equal values may be shown once. More than one record can exist for a structure, and the calls need not agree. Active and inactive are the calls of the source. The calls were made as follows: active = hit-call score of the fitted dose curve at least 0.9, where 1 is the maximum; inactive = score below 0.9.

Legend:
[1] = CCTE_Shafer_MEA_dev_mutual_information_norm: CCTE's Neural Network Formation Assay for Mutual Information Normalization, Shafer Lab (AID 2284091)
In short: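 Exposure of primary rat cortical neurons began at plating and ran to DIV 12, with full media and treatment renewal after DIV 5 and 9 recordings. Mutual information AUC (DIV 5–12) was analysed for loss versus DMSO.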

[2] = CCTE_Shafer_MEA_dev_correlation_coefficient_mean: CCTE's Neural Network Formation Assay for Mean Correlation Coefficient, Shafer Lab (AID 2284093);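 as to AC50: well mean pairwise spike train correlation integrated as AUC over recording days 5 to 12; potency fitted for loss of correlation relative to DMSO vehicle wells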
In short: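 Extracellular firing from rat cortical networks on 48-well MEAs, DMSO-referenced, negative fitting direction. Compound present from plating to DIV12; mean pairwise correlation per well integrated over DIV5–12 recordings by trapezoidal AUC.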

[3] = BSK_BT_PBMCCytotoxicity: PBMC Cytotoxicity Assessment in the BioMAP Diversity Plus: BT Assay (AID 2284225); settings: primary human B cells with PBMC;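 also: PBMC viability measured by Alamar Blue dye reduction fluorescence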
In short: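 Viability by Alamar Blue reduction (6 h, ex/em 546/580 nm) after 90 h culture of SEB/TSST-1-activated PBMC (20 ng/mL each) given compound 1 h before activation. DMSO served as baseline for curve fitting.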

[4] = read-out: Secreted IgG (sIgG), gene 3500; test: BSK_BT_sIgG: BioMAP Diversity Plus: BT Assay for Secreted IgG (sIgG) Biomarker Activity (AID 2284226); settings: primary human B cells with PBMC
In short: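 ELISA quantitation of secreted IgG from human B cells co-cultured with PBMC, sampled 24 h post-dosing. Values fitted relative to DMSO vehicle as baseline, positive fitting direction.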

[5] = BSK_BT_Bcell_Proliferation: Viability Assessment in the BioMAP Diversity Plus: BT Assay for B cell Proliferation (AID 2284227); settings: primary human B cells with PBMC
In short: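 Using a human primary B cell–PBMC co-culture, the assay measures total protein by sulforhodamine B absorbance as a gauge of proliferation after 72 h. Analysis followed the positive fitting direction with DMSO as baseline.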

[6] = read-out: Interleukin 6 (IL6), IL6 (gene 3569); test: BSK_BT_xIL6: BioMAP Diversity Plus: BT Assay for Interleukin 6 (IL6) Biomarker Activity (AID 2284228); settings: primary human B cells with PBMC
In short: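 B cells and peripheral blood mononuclear cells (human primary co-culture) were dosed with chemical, and after 24 h IL-6 released into the medium was measured by Luminex xMAP. Responses were analysed as gain of signal over DMSO control.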

[7] = read-out: Interleukin 17A (IL17A), IL17A (gene 3605); test: BSK_BT_xIL17A: BioMAP Diversity Plus: BT Assay for Interleukin 17A (IL17A) Biomarker Activity (AID 2284229); settings: primary human B cells with PBMC
In short: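 Secreted IL-17A was the measured endpoint, read by Luminex xMAP multiplex in supernatants of a human B cell/PBMC co-culture harvested 24 h after chemical dosing. Signal increase relative to DMSO defined activity.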

[8] = read-out: Tumor necrosis factor (Homo sapiens) (UniProt P01375); test: BSK_BT_xTNFa: BioMAP Diversity Plus: BT Assay for Tumor necrosis factor alpha (TNF-alpha) Biomarker Activity (AID 2284230); settings: primary human B cells with PBMC
In short: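 Endpoint derived in the positive direction versus DMSO vehicle. Cells: B cells together with PBMC, exposed 24 h before TNF-alpha in the medium was read on the Luminex xMAP platform.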

[9] = read-out: Vascular cell adhesion molecule 1 (VCAM1), VCAM1 (gene 7412); test: BSK_MyoF_VCAM1: BioMAP Diversity Plus: MyoF Assay for Vascular cell adhesion molecule 1 (VCAM1) Biomarker Activity (AID 2284231); settings: primary human lung fibroblasts
In short: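 ELISA read-out of VCAM-1 on human lung fibroblasts 24 h after chemical treatment, with positive-direction curve fitting relative to DMSO controls. Parallel cultures were stained with sulforhodamine B for total protein to flag overt cytotoxicity.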

Measured: AC50

Tumor necrosis factor (Homo sapiens), sequence (P01375 whole entry, looked up): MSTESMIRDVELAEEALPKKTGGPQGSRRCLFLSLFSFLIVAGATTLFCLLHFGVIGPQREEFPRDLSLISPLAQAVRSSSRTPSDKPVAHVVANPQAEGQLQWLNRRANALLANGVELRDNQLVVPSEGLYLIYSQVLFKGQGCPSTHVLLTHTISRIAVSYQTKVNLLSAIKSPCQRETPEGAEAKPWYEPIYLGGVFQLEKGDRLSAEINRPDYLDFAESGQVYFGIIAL

OCC(O)CC(F)(F)C(F)(F)C(F)(F)C(F)(F)F (centres undefined)
inactive: [1] | [2] | [3] | [4] | [5] | [6] | [7] | [8] | [9]
active: [8] 0.153 µM

C=CC(=O)OCCC(F)(F)C(F)(F)C(F)(F)C(F)(F)F
inactive: [1] | [9]
active: [2] 15 µM | [3] 37.8 µM and 25.8 µM | [4] 36.7 µM and 44.9 µM | [5] 45.3 µM and 46.6 µM | [6] 39.6 µM and 35.5 µM | [7] 33.5 µM and 10.7 µM | [8] 38.4 µM and 30 µM | [9] 21 µM

C=CC(=O)OCC(F)(F)C(F)(F)C(F)(F)C(F)(F)C(F)(F)C(F)(F)C(F)(F)C(F)F
inactive: [4]
active: [3] 32.5 µM and 22.7 µM | [4] 46.2 µM | [5] 44.8 µM and 30 µM | [6] 33.7 µM and 14.4 µM | [7] 30 µM and 27.2 µM | [8] 35.1 µM and 6.23 µM | [9] 27.2 µM and 37.2 µM

C=C(C)C(=O)OCC(F)(F)C(F)(F)C(F)(F)C(F)F
inactive: [3] | [4] | [5] | [6] | [7] | [8] | [9]

CCOC(=O)CC(=O)C(F)(F)C(F)(F)F
inactive: [3] | [4] | [5] | [6] | [7] | [8] | [9]

Cc1ccc(O)c(-n2nc3ccccc3n2)c1
inactive: [3] | [4] | [5] | [6] | [7] | [8] | [9]

NCC(F)(F)C(F)(F)C(F)(F)C(F)(F)C(F)(F)C(F)(F)C(F)(F)C(F)(F)F
inactive: [3] | [4] | [5] | [6] | [7] | [8] | [9]

O=C1c2c(O)ccc(Nc3ccc(CCO)cc3)c2C(=O)c2c([N+](=O)[O-])ccc(O)c21
inactive: [6] | [7] | [8]
active: [3] 20 µM | [4] 29.9 µM | [5] 15.5 µM | [9] 20 µM

NCC(F)(F)C(F)(F)C(F)(F)C(F)(F)C(F)(F)C(F)(F)F
inactive: [3] | [4] | [5] | [6] | [7] | [8] | [9]

O=C=NCc1cccc(CN=C=O)c1
inactive: [3] | [4] | [5] | [6] | [7] | [8] | [9]

O=C(Cl)C(F)(F)C(F)(F)C(F)(F)C(F)(F)C(F)(F)C(F)(F)F
inactive: [3] | [4] | [5] | [6] | [7] | [8] | [9]

O=C(O)CCC(F)(F)C(F)(F)C(F)(F)F
inactive: [3] | [4] | [5] | [6] | [7] | [8] | [9]

CN(C(=O)C(F)(F)C(F)(F)C(F)(F)F)[Si](C)(C)C
inactive: [3] | [4] | [5] | [6] | [7] | [8] | [9]

Nc1cc([N+](=O)[O-])cc(Cl)c1O
inactive: [3] | [4] | [5] | [6] | [7] | [8] | [9]

CCN(CC)c1ccc(C=O)cc1
inactive: [3] | [4] | [5] | [6] | [7] | [8] | [9]

CC(C)CCCC(C)CCO (centres undefined)
inactive: [3] | [4] | [5] | [6] | [7] | [8]
active: [9] 29.9 µM

FC(F)(F)C(F)(F)C(F)(F)CC1CO1 (centres undefined)
inactive: [3] | [4] | [5] | [6] | [7] | [8] | [9]

O=C(O)C(F)(F)C(F)(F)C(F)(F)OC(F)(C(F)(F)F)C(F)(F)F
inactive: [3] | [4] | [5] | [6] | [7] | [8] | [9]

Brc1nc2ccccc2s1
inactive: [3] | [4] | [5] | [7] | [8] | [9]
active: [6] 0.338 µM

CCN(CC)c1ccc2c(c1)Oc1cc(N(CC)CC)ccc1C21OC(=O)c2ccccc21
active: [3] 6.15 µM | [4] 6.43 µM | [5] 6.1 µM | [6] 10 µM
inactive: [7] | [8] | [9]

O=C(c1ccccc1)c1ccc(O)cc1O
inactive: [3] | [4] | [5] | [6] | [7] | [8] | [9]

Cc1cc(C)c(O)c(C(C)(C)C)c1
inactive: [3] | [4] | [5] | [6] | [7] | [8]
active: [9] 34.2 µM

CCN(CC)c1ccc(C=O)c(O)c1
inactive: [3] | [5] | [6] | [7] | [8] | [9]
active: [4] 20 µM

FC(F)(F)C(F)(F)C(F)(F)C(F)(F)C(F)(F)C(F)(F)CC[Si](Cl)(Cl)Cl
inactive: [3] | [4] | [5] | [6] | [7] | [8] | [9]

O=C(O)CCC(F)(F)C(F)(F)C(F)(F)C(F)(F)C(F)(F)C(F)(F)C(F)(F)F
inactive: [3] | [5] | [6] | [7] | [8] | [9]
active: [4] 3.33 µM and 5.61 µM

C[C@]12CC[C@H]3C(=CCc4cc(O)ccc43)[C@@H]1CCC2=O
active: [4] 29.1 µM | [5] 26.1 µM
inactive: [3] | [6] | [7] | [8] | [9]

Cc1cnccn1
active: [4] 5.22 µM
inactive: [3] | [5] | [6] | [7] | [8] | [9]

O=C(O)C(F)(F)C(F)(F)C(F)(F)C(=O)O
inactive: [3] | [4] | [5] | [6] | [7] | [8] | [9]

COC(F)(C(F)F)C(F)(F)F (centres undefined)
inactive: [3] | [4] | [5] | [6] | [7] | [8] | [9]

OCC(O)CC(F)(F)C(F)(F)C(F)(F)C(F)(F)C(F)(F)C(F)(F)C(F)(F)C(F)(F)F (centres undefined)
inactive: [3] | [4] | [5] | [6] | [7] | [8] | [9]

O=C(F)C1(F)C(F)(F)C(F)(F)C(F)(F)C(F)(F)C1(F)F
inactive: [3] | [4] | [5] | [6] | [7] | [8] | [9]

O=C1C=CC(=O)N1c1ccc(Cc2ccc(N3C(=O)C=CC3=O)cc2)cc1
active: [3] 4.43 µM | [4] 2.18 µM | [5] 3.64 µM | [6] 3.09 µM | [7] 1.99 µM | [8] 4.89 µM | [9] 3.05 µM

CC(C)(C)c1cc(CCC(=O)NCCCCCCNC(=O)CCc2cc(C(C)(C)C)c(O)c(C(C)(C)C)c2)cc(C(C)(C)C)c1O
active: [4] 1.98 µM
inactive: [3] | [5] | [6] | [7] | [8] | [9]

NS(=O)(=O)C(F)(F)C(F)(F)C(F)(F)C(F)(F)C(F)(F)C(F)(F)F
inactive: [3] | [4] | [5] | [6] | [7] | [8] | [9]

CCN(CC)c1ccc(N=Nc2ccccc2)cc1
active: [4] 18 µM | [5] 30.3 µM | [6] 20 µM | [7] 20 µM | [8] 31 µM | [9] 20 µM
inactive: [3]

Cc1ccc(S(=O)(=O)C(I)I)cc1
active: [3] 4.06 µM | [4] 2.03 µM | [5] 2.97 µM | [6] 2.82 µM | [7] 2.36 µM | [8] 4.64 µM | [9] 7.94 µM
